Shown are actives, neighbours in structure and some others; about 0.82% of the full set was active somewhere.
VHR inh abs: inhibitors of human VHR1 phosphatase (DUSP3); recombinant VHR phosphatase, pNPP absorbance; AID 1654; inhibition, % at 13.3 µM; 290,000 compounds, 0.52% hits; in the data active = inhibition above about 50%
PrPC TRFRET: cell surface PrPC inhibition, primary TR-FRET screen. P04156. TR-FRET read-out. inhibition, % at 13.8 µM. 370,000 compounds, 0.43% hits; in the data active = inhibition above about 24%; also: 0% = median of the test wells and 100% = reference compound wells
TcdB GH inh: inhibitors of Clostridioides difficile toxin B glycohydrolase. P18177. TcdB glycohydrolase enzymatic assay, plate reader. inhibition, % at 9.99 µM. 350,000 compounds, 0.24% hits; in the data active = inhibition above about 10%
* hit, by the source's call; x = no result given.

SMILES	VHR inh abs	PrPC TRFRET	TcdB GH inh
CC1(C)Cc2c(sc3ncnc(N)c23)CO1	14.5	-2.3	x
CCC(/C=C1\Oc2ccc(OC)cc2N1C)=C\c1sc2ccccc2[n+]1CCCS(=O)(=O)[O-]	x	-10.7	-1.0
Nc1nc(N2CCCCC2)nc(N2CCCCC2)n1	51.6*	-2.4	x
CC(=O)N(C)C[C@H]1Oc2ncc(-c3ccccc3C)cc2C(=O)N([C@@H](C)CO)C[C@@H]1C	x	x	-0.5
O=C(C[C@H]1C[C@H]2c3cc(NC(=O)CC4CC4)ccc3O[C@H]2[C@@H](CO)O1)NCC(F)(F)F	x	x	0.9
O=C(Cc1ccncc1)NCC[C@H]1CC[C@@H](NC(=O)C2CCC2)[C@H](CO)O1	x	x	-0.1
COc1ccc(OC)c(/C=C/C(=O)N2C(=O)c3cccc(N)c3C2=O)c1	5.4	-11.3	-0.1
C[C@H]1CN([C@@H](C)CO)C(=O)c2cc(NC(=O)Cc3ccccc3)ccc2O[C@@H]1CN(C)C(=O)Nc1ccc(C(F)(F)F)cc1	x	x	-1.5
O=C(NC1CCCCC1)C(c1ccccc1)N(Cc1cccnc1)C(=O)c1csnn1 (configuration not stated)	5.1	-1.5	1.2
C[C@@H]1CN([C@@H](C)CO)C(=O)c2cccc(NC(=O)Nc3ccc(F)cc3)c2O[C@@H]1CN(C)C	x	x	0.0
COc1ccc(C#Cc2cnc3c(c2)C(=O)N([C@@H](C)CO)C[C@H](C)[C@H](CN(C)C(C)=O)O3)cc1	x	x	1.0
COc1ccc(Cc2c(-c3ccco3)nc3c(C)cc(Br)cn23)c(C)c1	x	-4.1	3.9
CC(=O)Nc1ccc(C(=O)NC(C)c2ccc(-n3ccnc3)cc2)cc1 (configuration not stated)	53.3*	-3.8	0.1
O=C(NC1CCCC1)N1CCCCN2[C@@H](CO)[C@H](c3ccc(-c4ccccc4)cc3)[C@@H]2C1	x	x	1.0
COc1cc(OC)cc(C(=O)N2CCN(C(=O)c3cccs3)CC2)c1	57.6*	-9.4	0.9
CCCC(=O)NCc1ccc2c(c1)cc(C)n2C	11.3	-5.9	x
Cc1cccc(C(O)c2ncc(-c3ccc(Cl)cc3)[nH]2)c1C (configuration not stated)	x	3.2	0.3
Cc1cc(C)n(/N=C/c2ccc(C(C)C)cc2)c(=O)c1C#N	50.8*	-5.8	0.7
Fc1ccc(NC(=S)N/N=C/c2ccc(F)c(F)c2)c(F)c1	51.6*	-1.9	1.2
COC(=O)c1cn(CCCNC(=O)Nc2ccccc2)nn1	x	x	-0.3
Cc1cc(S(=O)(=O)NC2CC(C)(C)NC(C)(C)C2)c(Cl)cc1Cl	59.7*	-3.0	0.0
COc1ccccc1S(=O)(=O)N(C)C[C@@H]1OCc2ccccc2-c2c(n(C)c3ccccc23)C(=O)N([C@@H](C)CO)C[C@@H]1C	x	x	0.9
COC(=O)C[C@H]1CC[C@@H]2[C@H](COc3ccc(NC(=O)c4cccc(OC)c4)cc3C(=O)N2C)O1	x	x	5.5
COc1ccc(OCc2cc(C(=O)NC(C)c3cnn(C)c3)no2)c(Cl)c1 (configuration not stated)	1.1	0.3	-1.4
O=C(NC1CCCc2c1cnn2-c1ccc(F)cc1F)c1csnn1 (configuration not stated)	53.5*	2.0	-0.2
SMILES	VHR inh abs	PrPC TRFRET	TcdB GH inh
Cc1ccc2c(c1)-c1c(cnn1CC(=O)N(Cc1ccco1)C1CCCCC1)CO2	23.6	7.6	0.7
C=CCOc1nc2c(c(=O)n(C)c(=O)n2C)n1Cc1ccc(Cl)cc1	55.4*	-0.9	x
CCOCCCNC(=O)c1cc(Cl)c(NC(=O)C2=C(C)OCCS2)cc1OC	1.0	4.4	-3.2
O=C(c1cc(C2CC2)nc2ccccc12)N1N=C(C(F)F)CC1(O)C(F)F (configuration not stated)	4.2	-4.0	x
Cc1ccc(NNC(=O)c2ccno2)cc1Cl	-2.5	14.9	72.6*
C[C@@H]1CN([C@@H](C)CO)S(=O)(=O)c2ccc(-c3ccccc3F)cc2O[C@H]1CN(C)C	x	x	-0.5
O=C(COc1ccc2ccccc2c1Br)NNC(=O)Nc1ccccc1	37.5	6.7	x
c1ccc(-c2nnc(OCC3CCCO3)c3ccccc23)cc1 (configuration not stated)	20.8	-2.1	10.5*
C/C=C/c1ccccc1[C@@H]1[C@@H](C#N)N(C(=O)CN2CCOCC2)[C@@H]1CO	x	x	-1.0

High-throughput results: PubChem, several laboratories
